Rows were chosen to be rich in hits. Some 1.2% of all compounds tested hit in one or more screens of this group.
MEP2 TOR yeast = modulators of MEP2-GFP levels in yeast, primary screen, S. cerevisiae, multiplex flow cytometry, MLPCN library; S. cerevisiae MEP2-GFP strain, 3 h; 100% = DMSO control level; GFP response vs DMSO, % at 10 µM; hit rate 0.51% among 330,000; AID 2016, 2009;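 active means GFP response versus DMSO above a set limit, roughly screen mean plus 3 SD, cut at about 180% in these data; inconclusive means fewer than 70 cells counted for a yeast strain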;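 further: median GFP fluorescence of the barcode-gated MEP2-GFP cells per well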
CIT2 TOR yeast = modulators of CIT2-GFP expression in yeast, primary screen, S. cerevisiae, GFP fusion, multiplex flow cytometry, MLPCN library. S. cerevisiae CIT2-GFP strain, 3 h; 100 means same as DMSO wells. GFP response vs DMSO, % at 10 µM. hit rate 0.065% among 320,000;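 active means GFP response relative to DMSO above a set limit, near the screen mean plus 3 SD, cut at about 150% in these data; inconclusive means Fewer than 70 cells measured for a yeast strain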;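 further: ratio of well median GFP fluorescence to mean of DMSO wells on the plate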
AGP1-GFP MLPCN = modulators of AGP1-GFP expression in yeast TOR pathway, primary screen, cell-based, multiplex flow cytometry, S. cerevisiae, MLPCN library; GFP response vs DMSO, % at 10 µM; hit rate 0.02% among 320,000; 3 h; GFP as percent of DMSO wells;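 active means GFP response relative to DMSO above a set limit, near screen average plus 3 SD, cut at about 150% in these data; inconclusive means fewer than 70 cells counted for the yeast strain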;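 further: median GFP channel fluorescence of the gated AGP1 strain per well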
DSG3 Ab inh = inhibitors of pemphigus antibody binding to DSG3, primary screen, biochemical, bead-based, flow cytometry, scFv-GFP; hit rate 0.48% among 310,000; DSG3-coupled beads, scFv-anti-DSG3-GFP binding; active compounds read low; AID 588358, 2011; Desmoglein-3 (Homo sapiens), P32926; binding (percent of control), % at 10 µM;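 active means binding more than 3 SD below its plate's average and above zero; inconclusive means below that plate limit but binding exactly zero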;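 further: hits lower antibody fragment binding to DSG3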
Target sequence (P32926 whole entry, looked up, the tested form may be a part): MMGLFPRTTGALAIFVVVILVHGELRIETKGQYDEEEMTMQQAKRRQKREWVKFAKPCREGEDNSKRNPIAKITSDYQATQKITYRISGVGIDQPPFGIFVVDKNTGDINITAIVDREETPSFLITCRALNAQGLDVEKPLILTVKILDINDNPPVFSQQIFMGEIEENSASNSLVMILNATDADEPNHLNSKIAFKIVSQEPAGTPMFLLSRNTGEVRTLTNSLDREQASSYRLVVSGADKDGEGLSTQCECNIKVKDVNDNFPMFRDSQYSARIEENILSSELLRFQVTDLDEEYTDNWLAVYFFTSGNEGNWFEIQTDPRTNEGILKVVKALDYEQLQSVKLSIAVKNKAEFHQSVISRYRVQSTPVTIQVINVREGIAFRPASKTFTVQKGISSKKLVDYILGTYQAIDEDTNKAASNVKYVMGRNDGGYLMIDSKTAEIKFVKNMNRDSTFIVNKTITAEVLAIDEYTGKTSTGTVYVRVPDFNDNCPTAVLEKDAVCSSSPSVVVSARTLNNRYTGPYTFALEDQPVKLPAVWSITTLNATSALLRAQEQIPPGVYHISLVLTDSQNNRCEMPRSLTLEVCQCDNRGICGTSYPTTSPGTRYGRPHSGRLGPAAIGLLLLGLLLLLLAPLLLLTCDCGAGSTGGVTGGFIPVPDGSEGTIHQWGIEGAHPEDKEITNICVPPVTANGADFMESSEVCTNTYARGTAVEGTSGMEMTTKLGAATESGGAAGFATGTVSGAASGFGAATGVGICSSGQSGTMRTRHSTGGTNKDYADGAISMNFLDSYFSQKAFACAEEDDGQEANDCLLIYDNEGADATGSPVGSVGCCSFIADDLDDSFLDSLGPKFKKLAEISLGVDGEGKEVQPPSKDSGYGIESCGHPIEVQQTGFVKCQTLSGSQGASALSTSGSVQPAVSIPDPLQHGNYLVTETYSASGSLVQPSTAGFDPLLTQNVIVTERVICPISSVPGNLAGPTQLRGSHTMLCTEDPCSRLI
RPL19A TOR yeast = RPL19A-GFP expression modulators in yeast, primary screen, cell-based, S. cerevisiae, multiplex flow cytometry, MLPCN. S. cerevisiae RPL19A-GFP strain, 3 h; active compounds read low. percent response vs DMSO, % at 10 µM. hit rate 0.3% among 330,000;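 active means percent response vs DMSO below 50%; inconclusive means fewer than 70 events counted for the yeast strain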;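 further: median channel GFP fluorescence of the barcoded RPL19A-GFP strain; ratio of sample median GFP to plate DMSO average so 100% = DMSO; lower means less RPL19A-GFP as with rapamycin TOR inhibition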
LAP4-GFP MLPCN = modulators of LAP4-GFP expression in yeast, primary screen, S. cerevisiae, multiplex flow cytometry, MLPCN library; 3 h; median GFP as percent of DMSO wells; GFP response vs DMSO, % at 10 µM; hit rate 0.34% among 320,000;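 active means GFP response vs DMSO above a set limit, about the screen mean plus 3 SD, cut at about 150% in these data; inconclusive means under 70 cell events counted for the yeast strain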
* = called active by the depositor; ? = inconclusive; / = no result shown; [ ] = another dose, or the depositor's remark.

SMILES | MEP2 TOR yeast | CIT2 TOR yeast | AGP1-GFP MLPCN | DSG3 Ab inh | RPL19A TOR yeast | LAP4-GFP MLPCN
O=c1c2sc(-c3ccccc3)cc2nc2n1CCCCC2 | 97 | 92 | 95 | 107 | 93 | 127
COc1ccc(/C=N/NC(=O)C2(C)NC(C)(C)Cc3ccccc32)cc1 (configuration not stated) | 239* | 148 | 160* | / | 80 | 158*
Cc1ccc2c(c1)c1c3n2CCN(C(=O)CN2CCN(C)CC2)C3CCC1 (configuration not stated) | 94 | 96 | 93 | 128 | 95 | 92
Cc1ccc2c(c1)N(CCCC(=O)NCC1COc3ccccc3O1)C(=O)CO2 (configuration not stated) | 99 | 90 | 96 | 100 | 96 | 108
Nc1cc(N)nc(SCC(=O)N2CCc3ccccc32)n1 | 175* | 99 | / | 105 | 80 | 108
N=c1c(C(=O)NCCN2CCOCC2)cc2c(=O)n3ccccc3nc2n1CCCN1CCOCC1 | 247*[may fluoresce violet] | ? | ? | 94 | 52 | 78
COc1cc(C(=O)OCC(=O)N2CCCC2)cc(OC)c1OC | 324*[may fluoresce violet] | ? | / | 112 | 47*[may fluoresce violet] | 93
CCCCOc1ccc(C(=O)N(Cc2ccco2)C2CCS(=O)(=O)C2)cc1 (configuration not stated) | 108 | 103 | 100 | / | 101 | 101
COc1ccc(/C=N\NC(=O)c2cc(O)c(O)c(O)c2)cc1COc1ccc(C(=O)OCC(C)C)cc1 | 108 | 103 | 88 | 84 | 97 | 99
O=C(O)c1cccc(S(=O)(=O)Nc2ccccc2C(=O)NCCc2ccccc2)c1 | 104 | 100 | 94 | 17* | 101 | 86
COc1ccc2[nH]c3nc(SCC(=O)NNC(=O)c4ccc(OC)c(OC)c4)nnc3c2c1 | 99 | 108 | 106 | 15* | 103 | 92
COc1cccc(/C=C2\CCC(C3CCCC3)C2=O)c1 (configuration not stated) | 107 | 99 | 100 | 96 | 105 | 99
O=C(NNC(=O)c1ccccc1O)c1ccc(Cl)c(S(=O)(=O)N2CCc3ccccc32)c1 | 102 | 77 | 90 | 101 | 89 | 94
CC[C@]12c3[nH]c4cc(CCC(=O)N(C)C)ccc4c3CCN1C(=O)[C@@H](CC(=O)NC/C=C(\C)CCC=C(C)C)C[C@@H]2C(=O)N1CCN(C(=O)c2ccco2)CC1 | / | / | / | 87 | / | /
N=c1c(C(=O)NCc2ccco2)cc2c(=O)n3ccccc3nc2n1C1CCCC1 | 269*[may fluoresce violet] | ? | 81 | 122 | 59 | 89
CC(NC(=O)/C=C/c1ccco1)c1nc2ccccc2n1Cc1ccccc1F (configuration not stated) | / | / | / | 81* | / | /
COc1cccc2cc(C(=O)N3CCN(C(=O)c4ccco4)CC3)c(=O)oc12 | 99 | 98 | 100 | 103 | 101 | 102
CCOC(=O)C1CCCCN1Cc1cn(C)nc1-c1ccccc1F (configuration not stated) | 92 | 96 | 98 | 88 | 94 | 102
CNC(=O)c1[nH]cnc1C(=O)Nc1ccccn1 | 622*[may fluoresce green] | 435*[may fluoresce green] | 154*[may fluoresce green] | 126 | 155 | 430*[may fluoresce green]
CN(CCc1ccccn1)c1ccccc1 | / | / | / | 109 | / | /
O=C(/C=C/c1cccc(Cl)c1)c1ccc([N+](=O)[O-])o1 | 202*[may fluoresce violet] | ? | 15 | 96 | 58 | 135
C=CCSc1nc2ccccc2c2nc(-c3ccccc3)nn12 | 96 | 98 | 97 | 2.7* | 94 | 93
Cc1nnc(OCc2nc3ccccc3n2C)c2ccccc12 | 217* | 83 | 73 | 116 | 56 | 99
COc1ccc(C(=O)Nc2c(N)nc[nH]c2=O)cc1 | 181* | / | / | 110 | 65 | /
O=C(COc1ccc(Cl)cc1)N1CCN(S(=O)(=O)c2cc(F)ccc2F)CC1 | / | / | / | 113 | / | /
SMILES | MEP2 TOR yeast | CIT2 TOR yeast | AGP1-GFP MLPCN | DSG3 Ab inh | RPL19A TOR yeast | LAP4-GFP MLPCN
Cc1ccc(CC(=O)O/N=C(\N)c2ccncc2)cc1 | 90 | 89 | 97 | 100 | 104 | 92
C/C(CC(=O)Nc1cc(C)ccn1)=N\NC(=O)c1ccc(C)cc1 | 107 | 98 | 101 | 110 | 101 | 87
CCC(=O)N1CCc2cc(S(=O)(=O)N(C)c3ccc(OC)cc3OC)ccc21 | 105 | 103 | 97 | 103 | 104 | 88
Cc1ccccc1NC(=O)N1CCNC(=O)C1CC(=O)Nc1cc(Cl)ccc1Cl (configuration not stated) | 109 | 159*[may fluoresce green] | 118 | 113 | 94 | 103
O=C(c1cccc(Oc2ccccc2)c1)N1CCN(c2ccccn2)CC1 | 104 | 99 | 101 | 90 | 108 | 92
O=C(NC(Cc1ccccc1)C(=O)O)/C(=C/c1ccc(Cl)cc1)NC(=O)c1ccccc1 (configuration not stated) | 101 | 101 | 101 | 98 | 108 | 92
Cc1ccc(C(=O)NCCc2sc(C)nc2C)cc1 | 222*[may fluoresce violet] | ? | ? | 125 | 31*[may fluoresce violet] | 83
CCOC(=O)c1oc2ccccc2c1CSc1nnnn1-c1ccc(OC)cc1 | 248*[may fluoresce violet] | ? | ? | 109 | 51 | 88
CCC(C)[C@H](NC(=O)NCCCOC(C)C)C(=O)OC (some centres not stated) | 106 | 104 | 110 | / | 105 | 109
O=C(NCc1ccccn1)C(=O)NCC1OCCN1C(=O)c1ccc(Cl)cc1 (configuration not stated) | 95 | 101 | 89 | / | 94 | 83
COc1ccc(C2C3=C(CCCC3=O)N(CC(=O)O)C3=C2C(=O)CCC3)cc1Br | / | / | / | 107 | / | /
CC(C)NC(=O)C1CCN(Cc2cccc(OCc3ccccc3)c2)CC1 | / | / | / | 83* | / | /
Cc1cccn2c(=O)c3cc(C(=O)NCCc4ccccc4)c(=N)n(Cc4ccco4)c3nc12 | 400*[may fluoresce violet] | ? | ? | 112 | 53 | 80
CCOc1ccccc1C(=O)Nc1cc(C(=O)NCC(C)C)ccc1Cl | 96 | 96 | 102 | / | 109 | 110
Cc1sc2ncn(CC(=O)Nc3c(F)cccc3F)c(=O)c2c1S(=O)(=O)N1CCC(C)CC1 | 124 | 115 | 113 | 55* | 109 | 114
N#C/C(=C\c1ccc(-c2ccc(F)cc2)o1)C(=O)Nc1nc(-c2cccs2)cs1 | 105 | 95 | 92 | 99 | 99 | 102
COc1ccc(OCc2nc3ccc(S(=O)(=O)Nc4ccccc4Cl)cc3[nH]2)cc1 | 181*[may fluoresce violet] | ? | ? | 102 | 27*[may fluoresce violet] | 72
COc1ccccc1-c1noc(CCCC(=O)NC2CCCCC2)n1 | 102 | 106 | 101 | 104 | 105 | 97
CC1CN(C(=O)COC(=O)c2ccc(O)cc2)CC(C)O1 (configuration not stated) | ? | ? | ? | ? | 23*[may fluoresce violet] | 63
CC(C)C[C@H]1CNC(=S)N1CC1CCN(CCCC2CCCCC2)CC1 | / | / | / | 105 | / | /
